Bioassay records from PubChem.
The list is not random: actives were taken first. Their share in the collection is about 4%.
FBA Mtb inh: inhibitors of M. tuberculosis fructose-bisphosphate aldolase; P9WQA3; purified M. tuberculosis FBA, fluorescence read-out; inhibition, % at 1 µM; AID 588726; 360,000 tested, 2.3% active; in the data active means inhibition above about 27%;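 further: 0% = vehicle and 100% = reference inhibitor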
Target sequence (P9WQA3 whole entry, looked up): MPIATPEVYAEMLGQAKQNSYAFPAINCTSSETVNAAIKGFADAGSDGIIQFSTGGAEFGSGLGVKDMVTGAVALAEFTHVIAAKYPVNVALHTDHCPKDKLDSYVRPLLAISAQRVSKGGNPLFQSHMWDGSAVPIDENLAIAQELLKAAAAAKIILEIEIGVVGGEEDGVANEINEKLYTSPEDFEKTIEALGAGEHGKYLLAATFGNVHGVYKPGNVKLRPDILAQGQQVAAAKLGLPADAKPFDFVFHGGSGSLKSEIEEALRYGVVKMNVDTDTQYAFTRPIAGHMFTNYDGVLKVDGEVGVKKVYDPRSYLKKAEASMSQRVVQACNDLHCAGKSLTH
Mtb bLac sens: beta-lactam sensitization of Mtb H37Rv. inhibition, % at 25 µM. AID 434955. 330,000 tested, 0.27% active. M. tuberculosis H37Rv growth with meropenem, percent inhibition; call rule not given here;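 further: growth measured after seven days incubation then overnight dye step; 0% = bacteria only wells and 100% = bacteria with antibiotic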
CCHFV vOTU inh: blocks the CCHF virus ovarian tumor domain protease; CCHFV vOTU protease, Pep-AMC fluorescence; inhibition, % at 11.5 µM; 370,000 tested, 0.55% active; AID 651958; further: 0% = vehicle wells with enzyme and 100% = no enzyme wells
GDH-TPI counter-1: counter-screen for M. tuberculosis FBA inhibitors: GDH-TPI coupled enzymes; inhibition, % at 4.8 µM; 360,000 tested, 1.2% active; GDH-TPI coupled enzyme counterscreen, NADH absorbance; AID 588335;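 further: 0% = DMSO wells and 100% = wells lacking the enzyme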
MazF activator: increases E. coli MazEF RNase cleavage of RNA; P0AE70; AID 504720; FAM/BHQ RNA-DNA oligo cleavage fluorescence, 5 h; 350,000 tested, 0.32% active; activation, % at 20 µM; in the data active means activation above about 50%
Target sequence (P0AE70 whole entry, looked up): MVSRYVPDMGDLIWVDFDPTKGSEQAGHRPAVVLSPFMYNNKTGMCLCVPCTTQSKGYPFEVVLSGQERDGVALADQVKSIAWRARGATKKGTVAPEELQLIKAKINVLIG
Mtb FBA confirm: Mtb FBA inhibition, confirmed; shares compounds with FBA Mtb inh; purified M. tuberculosis FBA, fluorescence read-out; inhibition, % at 1 µM; 5,600 tested, 78% active; AID 651616; in the data active means inhibition above about 27%;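 further: 0% = vehicle wells and 100% = reference inhibitor wells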
GDH-TPI counter-2: counter-screen for M. tuberculosis FBA inhibitors: GDH-TPI coupled enzyme inhibition. 5,600 tested, 81% active. shares compounds with FBA Mtb inh. inhibition, % at 1 µM. GDH-TPI coupled enzyme counterscreen, fluorescence; in the data active means inhibition above about 10%
GDH-TPI DR: counter-screen for M. tuberculosis FBA inhibitors: GDH-TPI dose response. shares compounds with FBA Mtb inh. GDH-TPI coupled enzyme assay, fluorescence, artifact counterscreen. IC50, µM. 170 tested, 79% active; call rule not given here
* marks the source's active call; other numbers are inactive results; ? = inconclusive; nt = not tested or not shown; + = active, no number. Unless noted, no stated cut-off is given here; in the data, active means inhibition above about 30%; inactive means the rest.

SMILES	FBA Mtb inh	Mtb bLac sens	CCHFV vOTU inh	GDH-TPI counter-1	MazF activator	Mtb FBA confirm	GDH-TPI counter-2	others
CCn1cc(C(=O)NCc2cccnc2)c(=O)c2cc(F)c(N3CCN(C(=O)c4ccco4)CC3)cc21	47.7*	94.3	-16.7	3.4	4.7	52.9*	45.3*
c1ccc2c(c1)c1cccc3ccc4cccc2c4c31	54.9*	3.8	-15.9	20.8	0.4	74.8*	64.1*
Nc1ccc(C(=O)N/N=C\c2ccc(OC(=O)c3ccccc3Cl)cc2)cc1	-0.9	5.4	7.5	14.6	6.5	nt	nt
CCC1OC2(C)OC(=N)C1(C#N)C(C#N)(C#N)C2c1ccccc1 (stereo not given)	56.5*	-10.9	-152.9	0.7	26.2	18.2	-1.7	GDH-TPI DR=3.33*
C=CCN1[C@H](Cc2ccccc2)COc2cc(N3CCSCC3)ccc2S1(=O)=O	nt	nt	-0.8	nt	nt	nt	nt
CCCc1ccc(-c2cc(NC(=O)Cc3c(C)[nH]c4ccccc34)ccc2Nc2cccnc2)cc1	nt	nt	11.5	nt	nt	nt	nt
CC1CCCCN1CCNC(=O)c1cnn2ccccc12 (stereo not given)	40.4*	2.9	2.3	16.0	10.2	23.1	13.7*
Cc1cccc(NC(=S)NC(NC(=O)c2ccco2)C(Cl)(Cl)Cl)c1 (stereo not given)	73.9*	-8.6	1.1	16.6	2.9	89.1*	95.2*
CCOc1c2ccc(C(=O)NCc3ccc(C)cc3)cc2nn1CC	67.3*	5.0	-51.7	11.7	2.7	66.9*	44.5*
COc1ccc(S(=O)(=O)N(C)C[C@H]2Oc3ccc(NS(=O)(=O)c4cn(C)cn4)cc3C(=O)N([C@H](C)CO)C[C@@H]2C)cc1	2.2	-3.6	13.5	-10.0	1.0	nt	nt
N#C/C(=N\Nc1ccc(F)cc1)C(=O)C1CC1	36.8*	-3.1	1.8	13.0	-1.1	63.3*	58.7*
Cc1nc2scc(C)n2c(=O)c1S(=O)(=O)NCc1ccccc1Cl	34.3*	-3.4	-11.1	11.2	2.9	179.5*	132.0*
COc1ccc2c(c1)CCCN2C(=O)C1CCCN(S(=O)(=O)c2ccc(Br)s2)C1 (stereo not given)	nt	nt	0.0	nt	nt	nt	nt
Cc1oc2c(C)c3oc(=O)c(CCC(=O)N4C[C@H]5C[C@@H](C4)c4cccc(=O)n4C5)c(C)c3cc2c1C	4.4	-4.2	4.0	5.9	3.8	nt	nt
O=C(Nc1ccc(NC(=O)c2cccs2)cc1Cl)c1ccco1	0.0	-12.1	-13.7	2.5	2.5	nt	nt
O=S(=O)(c1cccs1)N1CN(Cc2ccccc2)c2nc3ccccc3nc21	32.4*	-14.1	-7.7	35.6*	2.2	39.8*	27.1*
FC(F)(F)c1nc2nc(Cl)c(Cl)nc2n1CCCN1CCOCC1	47.6*	nt	-88.1	20.4	1.2	+	+
COc1ccc2oc(C(=O)OCC(=O)N(C)c3ccccc3)c(C)c2c1	35.3*	-3.8	-21.5	-2.4	-2.3	128.3*	101.2*
Cc1ccc(C2OC34CCCCCC3C(C#N)(C(=N)O4)C2(C#N)C#N)cc1 (stereo not given)	69.7*	5.6	-91.7	3.7	6.4	119.2*	102.3*
COC1OC(CO)C(O)C(O)C1O (stereo not given)	33.1*	1.1	-3.2	2.1	-3.6	54.5*	44.7*
CCOc1ccccc1-n1c(=S)sc2c(=O)n(-c3ccc(C)cc3)c(=S)[nH]c21	-3.5	19.6	-4.2	2.4	0.6	nt	nt
CCCNC(=O)C(Cc1ccccc1)NC(=O)c1ccc(-c2ccccc2)cc1 (stereo not given)	-1.6	9.5	-2.5	1.2	-13.2	nt	nt
O=C(NNC(=O)C1C2CCCCC21)c1coc(=O)c(Br)c1 (stereo not given)	54.0*	-0.4	-8.2	14.6	-7.2	85.7*	50.4*
CNC(=O)c1[nH]nc2c1CCc1ccccc1-2	3.8	4.9	23.1	5.3	0.3	nt	nt
CC(C)(C)c1ccc(O)c(N=Cc2c(O)ccc3ccccc23)c1	-5.8	31.3	18.8	5.9	-68.7	nt	nt
SMILES	FBA Mtb inh	Mtb bLac sens	CCHFV vOTU inh	GDH-TPI counter-1	MazF activator	Mtb FBA confirm	GDH-TPI counter-2	others
O=C(Nc1cccc([N+](=O)[O-])c1)OCc1ccc2c(c1)OCO2	nt	nt	-4.8	nt	nt	nt	nt
CCC(C)(C)n1nnnc1C(c1cc2ccc(OC)cc2[nH]c1=O)N1CCCCC1 (stereo not given)	2.4	4.8	-2.1	20.3	-8.7	nt	nt
CCOC(=O)[C@@]12CCCC=C1N(CCc1ccc(Cl)cc1)C(=O)[C@H]2CC(=O)NCc1cccc2ccccc12	nt	nt	16.2	nt	nt	nt	nt
O=Cc1ccc(-c2nc3ccccc3s2)o1	32.5*	18.3	-34.0	17.6	-0.1	30.6*	30.5*
COC(=O)[C@]12C[C@H](CC(=O)N3CCN(C(=O)c4ccco4)CC3)C(=O)N(Cc3ccc(Cl)cc3Cl)C1=C[C@H](C1CCCC1)O[C@@H]2C	nt	nt	11.2	nt	nt	nt	nt
O=C(Nc1ccc(F)cc1)OCc1cn(Cc2ccc(F)cc2F)nn1	nt	nt	5.4	nt	nt	nt	nt
CNc1oc(-c2ccco2)nc1C#N	67.6*	-5.4	-10.8	9.2	7.6	46.1*	44.6*
O=C(c1ccc2nc(-c3ccccc3)c(-c3ccccc3)nc2c1)N1CCCCC1	33.5*	29.7	-30.6	14.6	2.8	92.6*	63.5*
CCOC(=O)c1cc2c(=O)n3cccc(C)c3nc2n(Cc2ccco2)c1=NC(=O)c1cccnc1	105.6*	nt	-63.9	20.4	6.6	30.7*	34.7*
Nc1cc(C(=O)OCC(=O)N2CCCC2)ccc1Cl	15.7	-8.5	3.9	-4.3	-6.5	nt	nt
Cc1ccc(C(=O)c2ccccc2C(=O)Nc2ccccc2)cc1	-1.1	1.3	3.6	2.7	5.2	nt	nt
O=C(O)C1CSC(c2ccc3c(c2)OCO3)N1 (stereo not given)	41.5*	-0.7	-4.8	0.0	-2.3	-5.7	-3.9
Cc1ccc(-n2c(-c3ccco3)nc3nc4ccccc4nc32)cc1F	32.9*	8.6	-16.9	0.5	-3.5	77.4*	62.5*
COC(=O)c1ccc2nc(-c3cccc(N)c3)cn2c1	-2.6	-3.8	-9.1	25.6	0.7	nt	nt
N#C/C(=N\Nc1ccc(Cl)c(Cl)c1)C(=O)C1CC1	65.7*	-3.8	-7.7	18.4	-7.7	0.8	-2.7
CC(NC(=O)c1ccc(OC2CCN(S(=O)(=O)N(C)C)CC2)cc1)C1CC1 (stereo not given)	0.2	1.1	5.1	-1.3	-4.5	nt	nt
O=C(CN1C(=O)/C(=C/c2ccccc2)SC1=S)NC1CCS(=O)(=O)C1 (stereo not given)	2.1	3.5	3.6	11.3	1.6	nt	nt
CCN(CC)C(=O)N[C@H]1C[C@@H]2c3cccc4[nH]cc(c34)C[C@H]2N(C)C1	7.5	-10.6	18.2	8.2	-14.7	nt	nt
COCCCNc1nc2ccccc2nc1NS(=O)(=O)c1ccc(OC)cc1	29.9*	?	-28.8	25.0	-3.0	70.5*	65.0*
CCN(CC)CCCNC(=O)CCc1c(C)n(CC)c2cc(-c3ccccc3OC)nn2c1=O	65.0*	-0.5	-6.7	-6.6	-0.7	195.4*	118.2*
O=C(/C=C(\Nc1ccc(Cl)c(Cl)c1)c1ccccc1)c1ccccc1	nt	nt	-1.1	nt	nt	nt	nt
CC1=C(C(=O)OC(C)C)C(c2cccnc2)C2=C(CC(C)(C)CC2=O)N1 (stereo not given)	79.2*	2.3	-80.3	13.4	-0.3	30.9*	38.1*
